From PubChem BioAssay
Pf growth 48h: P. falciparum growth inhibition at 48 hours (one generation); P. falciparum luciferase growth in erythrocytes, 48 h; 310,000 compounds, 5.9% hits; Potency, µM (series often up to 28.7 µM), inactives show at the highest dose activity change, negative = inhibition, usual class: inhibitors; also: % is scaled to controls: 0 for no effect and ±100 for the full control effect
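Erythrocytes infected with P. falciparum carrying an integrated firefly luciferase reporter (2% hematocrit, 0.1% parasitemia final) were exposed to compounds in RPMI 1640 with 0.5% Albumax at 37 C, 5% CO2. Growth inhibition was scored as reduced luminescence.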
NS1 function inh: blocks influenza NS1 protein function; Potency, µM (titrated, usually from 46.1 µM), for inactives: top-dose activity, positive = more growth; 270,000 compounds, 0.4% hits; calls by dose curve; also: actives are rising curves; nearly all actives have a fitted effect of over 50% in size
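A cell-based growth assay was used: compounds that relieve NS1-induced slow growth of budding yeast raise OD600. Assay medium was yeast nitrogen base with ammonium sulphate and -URA supplement, pH 6.0, with 2% galactose.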
Sm TGR block: inhibitors of Schistosoma mansoni thioredoxin glutathione reductase; Q962Y6; 360,000 compounds, 3% hits; Potency, µM (highest dose often 114 µM), inactives show at the top dose activity change, negative = inhibition, hits mostly inhibitors; purified TGR, DTNB reduction, TNB absorbance 405 nm; also: % is scaled to controls: 0 for no effect and ±100 for the full control effect; nearly all actives have a fitted effect of over 60% in size
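TGR 20 nM + NADPH 100 uM (dispensed conc.), cpd preinc 15 min RT; start with NADPH (500 uM addition) then DTNB (15 mM addition). Kinetic TNB absorbance, 405 nm filter. Four-parameter Hill fit across titration.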
AMA1-RON2 inh: disrupts binding of P. falciparum AMA1 to RON2 | AlphaScreen AMA1-biotinylated RON2 peptide binding | Potency, µM (doses to about 58.2 µM), for inactives: at the highest dose activity change, negative = inhibition, hits mostly inhibitors | 360,000 compounds, 0.2% hits | AID 720542;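 also: 0% = vehicle wells and -100% = peptide control; nearly all actives have a fitted effect of over 45% in size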
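AMA1 (3D7) with his tag at 25 nM final met compounds first, then biotinylated RON2 peptide at 25 nM; detection used donor plus acceptor beads, 10 µg/mL apiece, read by AlphaScreen after 30 min at room temperature.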
Pf growth 96h: P. falciparum growth inhibition at 96 hours; 320,000 compounds, 6.9% hits; P. falciparum luciferase reporter growth, 96 h; AID 504834; Potency, µM (doses to about 28.7 µM), for the others: top-dose activity change, negative = inhibition, most hits filed as inhibitors; also: % is scaled to controls: 0 for no effect and ±100 for the full control effect
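Readout is luminescence from an integrated firefly luciferase in P. falciparum. Red cells, 2% hematocrit and 0.05% parasitemia final, were cultured with compound through two parasite generations (96 hours) at 37 C, 5% CO2.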
An asterisk follows results filed as active; u = inconclusive; x = no result shown. Sampled rows, rich in hits. Any-hit rate of the full collection: about 11%. Unless noted, calls follow the shape of the dose curve; as a rule, active = well fitted curve in the direction sought with a large enough effect; inconclusive = small, poorly fitted or top-dose-only effect, or another doubt; inactive = no such curve, though single readings can be large; an effect the other way counts as inactive or inconclusive. Potency is read from the fitted curve at half-maximal effect.

SMILES	Pf growth 48h	NS1 function inh	Sm TGR block	AMA1-RON2 inh	Pf growth 96h
CC(C)(C)c1cc(CCC(=O)N2CCCC2)cc(C(C)(C)C)c1O	1.3%	18.1%	-9.6%	0.0%	-31.3%
FC(F)(F)COCC(F)(F)F	-12.6%	x	x	x	-9.0%
COc1ccc(S(=O)(=O)N2CCN(CC(=O)Nc3c(C)n[nH]c3C)CC2)cc1OC	x	x	x	-20.4%	x
O=C(N/N=C/c1c(O)n(CCc2ccccc2)c(=O)[nH]c1=O)c1ccncc1	-8.5%	-26.5%	17.8µM*	10.5%	u
COC(=O)CNC(=O)C1CCC(CNS(=O)(=O)c2cccc3nsnc23)CC1 (centres undefined)	7.3%	-1.6%	-2.4%	-8.3%	11.7%
COc1ccc(N(CC(=O)N2CCN(c3cccc(C)c3C)CC2)S(=O)(=O)c2c(C)noc2C)cc1	8.28µM*	12.4%	-2.3%	-1.7%	13.1µM*
Cc1ccc(C)c(S(=O)(=O)c2c(N)n(/N=C/c3ccco3)c3nc4ccccc4nc23)c1	10.4µM*	-16.6%	u	-4.2%	u
CC(C)(C)OC(=O)NCCCC[C@H](NC(=O)c1nc[nH]c1C(=O)NCc1ccc(CNC(=O)OC(C)(C)C)cc1)C(=O)OC(C)(C)C	u	u	0.0%	137.5%	11.7µM*
Cc1onc(-c2ccccc2)c1C(N)=O	12.0%	-4.9%	0.3%	4.8%	x
COc1cc(C)c(S(=O)(=O)n2ccc(C)n2)cc1C	x	-54.8%	0.0%	-11.5%	14.7µM*
CCOc1ccc(C2NC(=O)c3sc(=S)n(-c4ccccc4)c3N2)cc1 (centres undefined)	4.15µM*	-5.1%	-31.7%	-10.5%	5.86µM*
CCOc1cc2c(cc1OCC)C(c1ccc(OC)cc1)N(c1ccccc1)C(=O)C2 (centres undefined)	u	1.1%	-4.2%	-14.0%	19.2%
COC1CC(=O)C2OC(c3ccccc3)OCC2O1 (centres undefined)	x	x	x	0.1%	x
Cc1cc(C(=O)OCC(=O)Nc2ccccc2F)c(C)o1	38.1%	-6.2%	6.8%	-4.4%	97.9%
COc1ccc(NC(=O)Cc2ccccc2)cn1	32.8%	x	-2.4%	2.7%	5.22µM*
COC(=O)C1=C(C)NC(=O)NC1c1ccc(-c2ccc(F)cc2)o1 (centres undefined)	u	x	14.1µM*	-3.3%	u
COc1ccc(-n2nc3ccc(NC(=O)c4c(OC)cccc4OC)cc3n2)cc1	x	x	0.9%	x	x
Fc1cccc2sc(Nc3nnc(-c4ccccc4)o3)nc12	25.9%	-44.8%	0.0%	46.5%	111.9%
CC(C)CNC(=S)N1CCC(Cc2ccccc2)CC1	u	-84.3%	-2.9%	8.5%	14.7µM*
O=C(CSc1nnc(-c2ccncc2)n1Cc1ccco1)Nc1nccs1	13.7%	2.7%	-22.5%	0.0%	7.38µM*
O=[N+]([O-])c1cccc(/C=N/n2c(-c3cccnc3)n[nH]c2=S)c1	13.3%	u	-17.7%	50.0%	39.1%
Fc1ccc(N2CCN(C(c3cccs3)c3nnnn3CCc3ccccc3)CC2)cc1 (centres undefined)	13.1µM*	-42.4%	1.3%	0.0%	18.1%
CCOC(=O)CC(=O)c1sc2c(c1N)c(=O)[nH]c(=O)n2-c1ccc(OC)cc1	u	9.4%	2.7%	-3.5%	5.22µM*
Cc1cccc(NC(=O)Cn2nc(-c3cccs3)ccc2=O)c1C	-3.7%	-10.1%	-0.9%	-1.1%	0.0%
CC(C)CCN(CCC(C)C)C/C(O)=C(\C#N)c1nc(-c2ccccc2)cs1	x	3.8%	-15.8%	18.7%	2.62µM*
SMILES	Pf growth 48h	NS1 function inh	Sm TGR block	AMA1-RON2 inh	Pf growth 96h
COCCNc1nc(SCc2ccccc2)nc2sc3c(c12)CCC3	u	18.2%	-25.9%	8.5%	u
Cc1ccc(C)c(-n2c(-c3ccc(Br)cc3)csc2=NC(=O)c2ccccc2F)c1	0.415µM*	28.7%	16.4%	-1.4%	0.233µM*
COc1ccc(C(=O)CSc2nc3cc(C(=O)NC4CCCC4)ccc3c(=O)n2CC2CCCO2)cc1 (centres undefined)	x	x	-1.9%	x	x
Cc1ccc(Nc2cc(=O)oc3ccccc23)c(C)c1	u	-71.1%	10.5%	-5.2%	0.131µM*
O=C(O)CCC(=O)N(Cc1ccco1)C1CC(=O)N(c2ccccc2)C1=O (centres undefined)	-0.9%	3.6%	-34.7%	-1.8%	-7.2%
NC(=O)CC(NC(=O)c1ccc(Br)cc1)c1ccc(N2CCCCCCC2)c([N+](=O)[O-])c1 (centres undefined)	20.4%	u	0.2%	-29.0%	2.94µM*
COc1ccc(-c2noc(CNC(=O)c3ccccc3Br)n2)cc1	x	x	-0.7%	x	x
O=C(COC(=O)c1cccc(S(=O)(=O)NCc2ccccc2)c1)NCC1CCCO1 (centres undefined)	-7.6%	x	-0.7%	-4.6%	26.9%
CC(C)C[C@H]1COc2cc(N3CCC[C@@H]3CO)ccc2S(=O)(=O)N1	x	x	x	8.7%	x
CCOC(=O)c1ccc(NC(=O)c2cnc3c(-c4ccc(F)cc4)c(C)nn3c2C)cc1	x	x	-0.9%	x	x
COc1ccc(CCNC(=O)c2ccc(C)s2)cc1OC	-5.9%	-2.5%	x	-1.2%	18.1%
CCN(c1ccccc1)S(=O)(=O)c1cc(C(=O)Nc2ccccc2Cl)ccc1F	-4.2%	-0.6%	-0.1%	28.0%	2.94µM*
ClCc1nc2ccccc2n1Cc1ccccc1	6.57µM*	12.6%	-25.2%	-1.3%	u
Cc1cc2oc(C(=O)Nc3sc4c(c3C(=O)NCc3ccccc3)CCCC4)cc(=O)c2cc1C	x	x	-3.4%	x	x
O=S1(=O)N=C(N/N=C/c2ccc(Br)o2)c2ccccc21	u	x	-1.9%	91.8%	u
CCOC(=O)Cn1cc2c(c1-c1ccc(Cl)cc1)c(=O)n(C)c(=O)n2C	x	x	-30.5%	x	x
COc1ccc(/C=C(\NC(=O)c2ccc(C)cc2)C(=O)Nc2ccc(C(=O)O)cc2)cc1	17.9%	-9.5%	1.0%	0.0%	u
Cn1c2c(c(=O)n(C)c1=O)[C@@]1(C(=O)Nc3ccccc31)C(C#N)=C(N)O2	u	-27.4%	u	-3.0%	13.1µM*
CC(CCN)(CCN)[N+](=O)[O-]	x	-4.1%	x	x	x
COc1cccc(CN2CCCC(N3CCc4ccccc4C3)C2)c1O (centres undefined)	u	14.6%	-34.4%	62.0%	-1.2%
CCOC(=O)C1=C(C)NC(=O)NC1c1ccc(-c2ccc(F)cc2)o1 (centres undefined)	-41.8%	x	25.1µM*	-12.3%	-10.0%
Cc1ccn(CC(=O)N2CCCC(Nc3ccc(F)c(F)c3)C2)n1 (centres undefined)	u	-5.1%	u	10.6%	1.9%
